For experiment [1], the target named is Protein kinase C gamma type (Homo sapiens) (UniProt P05129). The note with it: at 1 µM.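 Note: each value is an averaged percent inhibition of the enzyme.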
Experiment [2] concerns the target T1, Protein kinase C iota type (Homo sapiens) (UniProt P41743).
T1 sequence (whole entry): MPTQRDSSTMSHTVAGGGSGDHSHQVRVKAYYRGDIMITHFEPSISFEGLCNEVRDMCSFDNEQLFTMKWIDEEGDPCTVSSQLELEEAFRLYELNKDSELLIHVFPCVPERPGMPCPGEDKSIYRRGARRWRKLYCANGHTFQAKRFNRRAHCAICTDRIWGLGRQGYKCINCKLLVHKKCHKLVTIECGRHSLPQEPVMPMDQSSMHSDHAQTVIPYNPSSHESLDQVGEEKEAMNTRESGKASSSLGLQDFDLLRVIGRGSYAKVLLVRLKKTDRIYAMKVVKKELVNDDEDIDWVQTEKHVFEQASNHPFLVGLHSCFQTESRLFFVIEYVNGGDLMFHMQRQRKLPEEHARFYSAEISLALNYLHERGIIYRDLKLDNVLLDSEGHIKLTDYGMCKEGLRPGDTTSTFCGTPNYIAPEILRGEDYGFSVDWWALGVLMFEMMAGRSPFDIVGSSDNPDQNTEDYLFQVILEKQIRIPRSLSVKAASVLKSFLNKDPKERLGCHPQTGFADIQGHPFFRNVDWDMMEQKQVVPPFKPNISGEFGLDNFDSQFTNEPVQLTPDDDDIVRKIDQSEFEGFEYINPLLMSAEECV
The settings on record: at 0.1 µM.

Experiment [3] has as its target T1, Protein kinase C iota type (Homo sapiens). The settings on record: at 1 µM.
Experiment [4] addresses Protein kinase C theta type (Homo sapiens) (UniProt Q04759). The note with it: at 0.1 µM.
For experiment [5] the target is unchanged. The settings on record: at 1 µM.
The target in experiment [6] is Protein kinase C beta type (Homo sapiens) (UniProt P05771). The note with it: at 0.1 µM.
The target is the same in experiment [7]. The settings on record: at 1 µM.
The target of experiment [8] is T2, Serine/threonine-protein kinase D1 (Homo sapiens) (UniProt Q15139).
T2 sequence (whole entry): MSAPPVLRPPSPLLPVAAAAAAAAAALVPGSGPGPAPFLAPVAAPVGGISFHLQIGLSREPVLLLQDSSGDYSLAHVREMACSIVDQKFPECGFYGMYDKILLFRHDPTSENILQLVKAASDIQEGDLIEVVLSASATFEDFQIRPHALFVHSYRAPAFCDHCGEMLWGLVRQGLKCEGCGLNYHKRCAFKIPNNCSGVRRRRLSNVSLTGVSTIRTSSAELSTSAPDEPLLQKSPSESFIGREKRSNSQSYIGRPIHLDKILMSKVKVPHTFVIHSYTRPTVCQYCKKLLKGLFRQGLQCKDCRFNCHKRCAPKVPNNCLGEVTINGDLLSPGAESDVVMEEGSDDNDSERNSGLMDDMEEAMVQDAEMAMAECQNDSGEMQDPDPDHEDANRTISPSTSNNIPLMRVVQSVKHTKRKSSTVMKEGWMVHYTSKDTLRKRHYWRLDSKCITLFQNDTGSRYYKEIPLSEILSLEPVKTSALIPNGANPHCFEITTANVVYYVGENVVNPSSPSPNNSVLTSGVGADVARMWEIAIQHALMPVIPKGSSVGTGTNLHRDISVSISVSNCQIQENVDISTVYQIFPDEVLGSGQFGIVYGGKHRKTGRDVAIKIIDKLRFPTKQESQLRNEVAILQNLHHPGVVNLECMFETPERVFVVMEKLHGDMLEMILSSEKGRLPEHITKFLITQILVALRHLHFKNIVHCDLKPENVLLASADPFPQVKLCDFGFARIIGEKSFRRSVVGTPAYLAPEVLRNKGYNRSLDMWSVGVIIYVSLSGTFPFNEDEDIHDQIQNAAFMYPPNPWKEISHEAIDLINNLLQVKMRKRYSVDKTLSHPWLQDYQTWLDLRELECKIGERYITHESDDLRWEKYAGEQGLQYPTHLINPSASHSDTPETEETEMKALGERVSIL
The settings on record: at 0.1 µM.

For experiment [9], the target named is T2, Serine/threonine-protein kinase D1 (Homo sapiens). The note with it: at 1 µM.
The target of experiment [10] is T3, Serine/threonine-protein kinase D2 (Homo sapiens) (UniProt Q9BZL6).
T3 sequence (whole entry): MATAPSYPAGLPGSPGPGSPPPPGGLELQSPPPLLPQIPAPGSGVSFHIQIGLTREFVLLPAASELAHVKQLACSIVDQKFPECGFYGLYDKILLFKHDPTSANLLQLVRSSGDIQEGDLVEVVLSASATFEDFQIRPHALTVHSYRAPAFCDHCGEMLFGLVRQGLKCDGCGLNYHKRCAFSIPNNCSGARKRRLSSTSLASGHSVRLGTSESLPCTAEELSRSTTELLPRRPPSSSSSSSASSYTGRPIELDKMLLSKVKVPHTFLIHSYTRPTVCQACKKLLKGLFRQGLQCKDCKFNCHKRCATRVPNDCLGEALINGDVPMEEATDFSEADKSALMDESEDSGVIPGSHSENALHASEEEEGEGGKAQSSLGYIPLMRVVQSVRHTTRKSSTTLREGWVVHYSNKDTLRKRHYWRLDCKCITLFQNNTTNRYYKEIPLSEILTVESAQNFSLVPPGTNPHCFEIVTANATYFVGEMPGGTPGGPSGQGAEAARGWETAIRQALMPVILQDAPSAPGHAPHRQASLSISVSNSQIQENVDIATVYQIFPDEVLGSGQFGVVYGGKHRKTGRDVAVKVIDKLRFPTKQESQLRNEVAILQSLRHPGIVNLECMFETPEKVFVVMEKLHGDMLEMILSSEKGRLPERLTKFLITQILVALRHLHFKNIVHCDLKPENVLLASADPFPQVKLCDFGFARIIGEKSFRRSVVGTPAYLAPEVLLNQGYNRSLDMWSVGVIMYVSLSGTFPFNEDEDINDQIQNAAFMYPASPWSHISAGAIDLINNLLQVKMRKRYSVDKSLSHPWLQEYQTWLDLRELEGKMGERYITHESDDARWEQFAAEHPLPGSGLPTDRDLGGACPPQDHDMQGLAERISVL
The note with it: at 0.1 µM.

Experiment [11] addresses T3, Serine/threonine-protein kinase D2 (Homo sapiens). The settings on record: at 1 µM.
Experiment [12] deals with T4, Serine/threonine-protein kinase D3 (Homo sapiens) (UniProt O94806).
T4 sequence (whole entry): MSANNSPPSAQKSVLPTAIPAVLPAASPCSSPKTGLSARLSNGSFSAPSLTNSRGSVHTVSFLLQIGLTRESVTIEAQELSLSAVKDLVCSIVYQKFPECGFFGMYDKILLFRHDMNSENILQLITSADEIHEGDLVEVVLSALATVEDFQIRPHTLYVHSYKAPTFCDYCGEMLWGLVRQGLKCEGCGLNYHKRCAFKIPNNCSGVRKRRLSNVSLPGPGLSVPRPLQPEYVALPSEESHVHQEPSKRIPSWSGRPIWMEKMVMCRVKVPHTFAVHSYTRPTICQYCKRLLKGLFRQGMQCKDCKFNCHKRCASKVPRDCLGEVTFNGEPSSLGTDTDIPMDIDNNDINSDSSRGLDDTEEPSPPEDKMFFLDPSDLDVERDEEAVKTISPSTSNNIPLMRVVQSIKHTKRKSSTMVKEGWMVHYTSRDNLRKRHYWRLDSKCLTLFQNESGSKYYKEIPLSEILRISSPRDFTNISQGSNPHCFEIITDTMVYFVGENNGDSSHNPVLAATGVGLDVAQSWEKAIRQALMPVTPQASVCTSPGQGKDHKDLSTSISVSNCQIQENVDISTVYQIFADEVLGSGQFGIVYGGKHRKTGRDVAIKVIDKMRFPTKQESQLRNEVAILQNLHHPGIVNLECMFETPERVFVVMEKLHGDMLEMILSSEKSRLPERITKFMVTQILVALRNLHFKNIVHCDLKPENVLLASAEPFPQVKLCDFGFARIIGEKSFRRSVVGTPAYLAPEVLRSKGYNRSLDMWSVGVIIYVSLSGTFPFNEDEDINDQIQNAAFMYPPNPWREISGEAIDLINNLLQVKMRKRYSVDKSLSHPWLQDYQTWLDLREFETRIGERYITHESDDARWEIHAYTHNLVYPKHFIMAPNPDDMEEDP
The settings on record: at 0.1 µM.

For experiment [13], the target named is T4, Serine/threonine-protein kinase D3 (Homo sapiens). The note with it: at 1 µM.
Experiment [14] deals with T5, cGMP-dependent protein kinase 1 (Homo sapiens) (UniProt Q13976).
T5 sequence (whole entry): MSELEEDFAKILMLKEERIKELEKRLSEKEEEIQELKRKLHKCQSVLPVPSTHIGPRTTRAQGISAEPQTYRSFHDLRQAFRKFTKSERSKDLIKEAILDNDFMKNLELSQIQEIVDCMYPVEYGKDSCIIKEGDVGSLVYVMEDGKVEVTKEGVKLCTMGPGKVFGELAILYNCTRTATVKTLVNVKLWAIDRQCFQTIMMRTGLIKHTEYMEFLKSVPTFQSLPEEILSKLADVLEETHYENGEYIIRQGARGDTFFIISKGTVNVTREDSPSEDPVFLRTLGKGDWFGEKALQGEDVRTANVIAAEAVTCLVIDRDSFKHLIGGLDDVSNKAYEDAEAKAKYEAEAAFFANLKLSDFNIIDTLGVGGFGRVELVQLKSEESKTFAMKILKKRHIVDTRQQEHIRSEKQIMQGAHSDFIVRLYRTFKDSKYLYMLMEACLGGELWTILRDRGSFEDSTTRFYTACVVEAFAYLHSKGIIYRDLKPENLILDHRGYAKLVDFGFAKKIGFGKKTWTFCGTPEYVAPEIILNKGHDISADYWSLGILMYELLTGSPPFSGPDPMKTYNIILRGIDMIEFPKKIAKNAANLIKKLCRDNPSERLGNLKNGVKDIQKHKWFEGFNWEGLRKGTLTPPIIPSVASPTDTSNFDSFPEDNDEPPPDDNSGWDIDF
The note with it: at 0.1 µM.

The target in experiment [15] is T5, cGMP-dependent protein kinase 1 (Homo sapiens). The note with it: at 1 µM.
Experiment [16] addresses T6, cGMP-dependent protein kinase 2 (Homo sapiens) (UniProt Q13237).
T6 sequence (whole entry): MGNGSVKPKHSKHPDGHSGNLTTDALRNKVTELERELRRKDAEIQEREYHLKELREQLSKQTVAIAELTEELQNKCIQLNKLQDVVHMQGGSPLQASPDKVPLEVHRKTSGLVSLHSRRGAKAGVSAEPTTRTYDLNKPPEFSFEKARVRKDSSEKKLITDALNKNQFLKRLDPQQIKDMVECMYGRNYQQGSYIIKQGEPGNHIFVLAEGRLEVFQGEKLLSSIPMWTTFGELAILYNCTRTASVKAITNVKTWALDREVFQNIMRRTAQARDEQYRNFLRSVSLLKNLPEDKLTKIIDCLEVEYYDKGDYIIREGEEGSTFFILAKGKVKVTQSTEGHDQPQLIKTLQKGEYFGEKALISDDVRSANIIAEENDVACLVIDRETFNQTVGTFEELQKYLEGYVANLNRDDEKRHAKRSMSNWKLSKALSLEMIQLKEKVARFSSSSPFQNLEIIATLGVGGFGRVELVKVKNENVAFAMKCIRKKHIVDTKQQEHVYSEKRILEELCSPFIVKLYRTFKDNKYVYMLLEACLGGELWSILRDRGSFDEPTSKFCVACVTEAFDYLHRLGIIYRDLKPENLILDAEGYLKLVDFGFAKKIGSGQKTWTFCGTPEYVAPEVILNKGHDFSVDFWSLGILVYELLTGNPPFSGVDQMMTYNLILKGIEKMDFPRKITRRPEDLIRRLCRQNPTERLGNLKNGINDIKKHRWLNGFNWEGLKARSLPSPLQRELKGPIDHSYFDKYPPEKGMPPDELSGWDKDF
The note with it: at 0.1 µM.

Experiment [17] concerns the target T6, cGMP-dependent protein kinase 2 (Homo sapiens). The settings on record: at 1 µM.
In experiment [18] the target is T7, cAMP-dependent protein kinase catalytic subunit PRKX (Homo sapiens) (UniProt P51817).
T7 sequence (whole entry): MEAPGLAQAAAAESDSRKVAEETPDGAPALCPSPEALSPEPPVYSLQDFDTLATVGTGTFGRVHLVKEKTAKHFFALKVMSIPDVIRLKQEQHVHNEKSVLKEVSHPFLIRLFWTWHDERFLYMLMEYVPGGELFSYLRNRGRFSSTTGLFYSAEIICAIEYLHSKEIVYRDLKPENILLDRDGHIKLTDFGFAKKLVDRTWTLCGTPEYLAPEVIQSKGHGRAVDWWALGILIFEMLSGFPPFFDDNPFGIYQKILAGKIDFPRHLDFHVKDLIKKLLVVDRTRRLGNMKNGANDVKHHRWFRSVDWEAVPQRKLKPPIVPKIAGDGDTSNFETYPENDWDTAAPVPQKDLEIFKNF
The settings on record: at 0.1 µM.

Experiment [19] addresses T7, cAMP-dependent protein kinase catalytic subunit PRKX (Homo sapiens). The note with it: at 1 µM.
The target of experiment [20] is Rho-associated protein kinase 1 (Homo sapiens) (UniProt Q13464). The note with it: at 0.1 µM.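 Note: values are mean percent inhibition of ROCK1.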

Experimental findings from ChEMBL document CHEMBL1961873, “Compounds: GSK PKIS; Assays: Nanosyn kinase panel” (2012) are described below.

What is called inhibition is the drop in the measured response relative to a control, in per cent.

Sequence of Protein kinase C theta type (Homo sapiens) (Q04759 whole entry, looked up): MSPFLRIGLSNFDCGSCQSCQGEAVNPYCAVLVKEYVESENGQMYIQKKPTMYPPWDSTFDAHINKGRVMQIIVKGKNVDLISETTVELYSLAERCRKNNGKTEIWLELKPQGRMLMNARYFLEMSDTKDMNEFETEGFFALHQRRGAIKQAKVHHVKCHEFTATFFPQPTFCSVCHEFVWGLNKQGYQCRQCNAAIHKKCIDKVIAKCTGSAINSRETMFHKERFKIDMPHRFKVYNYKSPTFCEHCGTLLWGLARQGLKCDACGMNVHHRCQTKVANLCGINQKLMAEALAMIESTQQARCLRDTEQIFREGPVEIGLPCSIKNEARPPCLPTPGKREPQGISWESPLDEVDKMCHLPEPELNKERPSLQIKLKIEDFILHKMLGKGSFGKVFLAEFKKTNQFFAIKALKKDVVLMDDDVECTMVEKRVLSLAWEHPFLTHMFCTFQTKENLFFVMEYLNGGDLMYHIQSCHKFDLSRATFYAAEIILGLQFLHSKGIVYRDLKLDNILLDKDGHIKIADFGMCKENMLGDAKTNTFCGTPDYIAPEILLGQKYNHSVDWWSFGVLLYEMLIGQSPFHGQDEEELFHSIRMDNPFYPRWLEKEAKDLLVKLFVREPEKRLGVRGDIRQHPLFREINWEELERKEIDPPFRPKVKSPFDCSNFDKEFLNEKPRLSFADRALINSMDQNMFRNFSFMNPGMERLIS
Sequence of Protein kinase C beta type (Homo sapiens) (P05771 2-671 limits assumed): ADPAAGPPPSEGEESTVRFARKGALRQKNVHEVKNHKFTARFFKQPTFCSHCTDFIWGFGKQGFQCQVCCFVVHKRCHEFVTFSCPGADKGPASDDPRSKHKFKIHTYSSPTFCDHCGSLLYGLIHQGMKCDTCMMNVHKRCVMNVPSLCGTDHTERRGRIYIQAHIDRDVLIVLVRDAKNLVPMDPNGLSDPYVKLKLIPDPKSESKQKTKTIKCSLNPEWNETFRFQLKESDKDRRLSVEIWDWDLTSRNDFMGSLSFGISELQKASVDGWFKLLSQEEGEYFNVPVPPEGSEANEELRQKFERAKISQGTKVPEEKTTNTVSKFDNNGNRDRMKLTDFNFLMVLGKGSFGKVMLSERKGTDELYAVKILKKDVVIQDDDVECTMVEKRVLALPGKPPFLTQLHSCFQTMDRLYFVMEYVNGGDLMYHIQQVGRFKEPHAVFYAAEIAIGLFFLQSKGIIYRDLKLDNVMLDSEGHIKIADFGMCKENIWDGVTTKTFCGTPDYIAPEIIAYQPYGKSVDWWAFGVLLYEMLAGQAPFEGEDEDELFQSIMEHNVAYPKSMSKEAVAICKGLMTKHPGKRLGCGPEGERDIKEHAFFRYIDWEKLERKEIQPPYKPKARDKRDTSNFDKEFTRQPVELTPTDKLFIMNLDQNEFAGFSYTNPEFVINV
Sequence of Rho-associated protein kinase 1 (Homo sapiens) (Q13464 2-1354 limits assumed): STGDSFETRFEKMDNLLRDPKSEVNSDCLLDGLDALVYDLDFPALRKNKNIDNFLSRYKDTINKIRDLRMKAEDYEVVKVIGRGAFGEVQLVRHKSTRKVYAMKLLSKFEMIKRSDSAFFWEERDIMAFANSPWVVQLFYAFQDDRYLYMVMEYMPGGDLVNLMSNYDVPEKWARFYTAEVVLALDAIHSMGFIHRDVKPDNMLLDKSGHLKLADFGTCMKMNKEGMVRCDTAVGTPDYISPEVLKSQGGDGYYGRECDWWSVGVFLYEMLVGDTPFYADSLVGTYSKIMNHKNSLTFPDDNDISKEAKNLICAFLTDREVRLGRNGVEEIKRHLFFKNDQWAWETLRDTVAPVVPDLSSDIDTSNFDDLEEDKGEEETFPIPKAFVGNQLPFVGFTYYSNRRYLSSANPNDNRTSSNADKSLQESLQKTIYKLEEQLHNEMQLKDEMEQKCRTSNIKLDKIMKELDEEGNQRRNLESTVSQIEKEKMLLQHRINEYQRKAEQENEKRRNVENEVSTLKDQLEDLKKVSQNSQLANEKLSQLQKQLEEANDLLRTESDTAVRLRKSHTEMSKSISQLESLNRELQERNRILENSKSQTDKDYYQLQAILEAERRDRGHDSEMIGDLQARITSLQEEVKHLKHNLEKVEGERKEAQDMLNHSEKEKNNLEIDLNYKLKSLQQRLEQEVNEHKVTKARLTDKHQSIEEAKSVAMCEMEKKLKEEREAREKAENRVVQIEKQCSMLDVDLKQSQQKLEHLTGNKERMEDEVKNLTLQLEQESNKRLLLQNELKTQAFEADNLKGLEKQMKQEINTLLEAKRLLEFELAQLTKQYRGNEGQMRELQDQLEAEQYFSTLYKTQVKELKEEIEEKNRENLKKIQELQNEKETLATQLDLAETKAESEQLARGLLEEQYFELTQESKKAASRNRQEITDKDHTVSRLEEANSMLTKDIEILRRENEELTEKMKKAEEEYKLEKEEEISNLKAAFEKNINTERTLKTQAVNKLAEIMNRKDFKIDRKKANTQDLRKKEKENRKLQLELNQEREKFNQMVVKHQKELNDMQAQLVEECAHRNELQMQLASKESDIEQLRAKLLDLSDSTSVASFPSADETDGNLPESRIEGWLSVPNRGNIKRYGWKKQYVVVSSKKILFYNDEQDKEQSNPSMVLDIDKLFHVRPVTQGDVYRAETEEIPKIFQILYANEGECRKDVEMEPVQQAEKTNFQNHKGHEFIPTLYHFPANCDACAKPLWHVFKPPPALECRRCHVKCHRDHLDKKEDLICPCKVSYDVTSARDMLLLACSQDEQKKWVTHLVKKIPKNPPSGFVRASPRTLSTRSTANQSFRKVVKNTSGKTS

On to `CS(=O)(=O)Nc1ccc(-c2ccc3c(NC(=O)C4CC4)n[nH]c3c2)cc1`, for which the inhibition in experiment [1] is 4.43%; in experiment [2] it was 0.75%; in experiment [3], 3.13%; in [4], 1.56%; in [5], -0.36%; in [6] it was 1.18%. For the same compound, the inhibition in [7] turned out to be 1.78%; in experiment [8] it was 2.7%; in experiment [9], 4.68%; in [10], 3.14%; in experiment [11], 5.01%; in [12] it was 3.46%. For the same compound, the inhibition is 6.13% in experiment [13]; 2.24% in experiment [14]; 3.26% in experiment [15]; 1.29% in experiment [16]; 2.97% in experiment [17]; 1.03% in experiment [18]. Also, the inhibition in experiment [19] was -0.97%; in experiment [20], 0.87%.
